Data: PubChem BioAssay AID2069 (Sanford-Burnham Center for Chemical Genomics, 2009)
The whole screen tested about 1,200 compounds, of which about 210 (18%) were called active. Rule as the data show it: active = inhibition above about 30%; inactive = the rest. Not all results are given here.

Test: HTRF signal interference by compounds, confirmation, artefact control for SUMOylation inhibitor project, biochemical, uHTS (AID 2069)
Details: HTRF interference counterscreen, fluorescence, at 35 µM, hits give high values

Structure (SMILES)	inhibition
COc1ccccc1CCNC(=O)CSc1ccc(-c2ccco2)nn1	14.2% (inactive)
Cc1c(N2C(=O)c3ccc4c5c(ccc(c35)C2=O)CC4)c(=O)n(-c2ccccc2)n1C	39.8% (active)
O=c1c2ccccc2nc(COc2ccccc2)n1/N=C/c1cc([N+](=O)[O-])ccc1O	-7.1% (inactive)
O=C1CC(N2CCOCC2)=NN1c1ccc([N+](=O)[O-])cc1	-12.8% (inactive)
CCOc1cc(/C=N/N=C(\N)c2nonc2N)cc(Br)c1OCc1cccc2ccccc12	0.3% (inactive)
COc1cccc(C(=O)Nc2cccc(C(=O)NC3=NN(c4c(Cl)cc(Cl)cc4Cl)C(=O)C3)c2)c1	-11.8% (inactive)
Cn1c2ccc(Cl)cc2c2nc3ccccc3nc21	21.9% (inactive)
CCN(CC)CCOC(=O)c1ccc(N/C=C(/C#N)c2nc(-c3ccc(OC)c(OC)c3)cs2)cc1	6.75% (inactive)
Nc1c(N2CCOCC2)cc(Cl)c2nonc12	3% (inactive)
O=C(NC(=S)Nc1cccc2c(O)cccc12)c1ccccc1[N+](=O)[O-]	-1.65% (inactive)
Cc1c(C(=O)c2ccc(Cl)cc2[N+](=O)[O-])c2ccccn2c1CCC#N	2.8% (inactive)
Cn1c(C(=O)N2COCC2(C)C)cc2c(=O)n3ccccc3nc21	55.8% (active)
O=C(O)c1cc(-c2ccco2)nn1-c1ccc(Cl)cc1	1.75% (inactive)
C#CCOc1ccc(/C=C2/C(=O)N(c3cccc(C(=O)O)c3)N=C2C)cc1OC	-5.85% (inactive)
O=[N+]([O-])c1ccc(O)c(C=Nc2cccc3ncccc23)c1	4.3% (inactive)
CCOc1cc2c(C#N)c(N3CCNCC3)nc(N)c2c(N)n1	47.2% (active)
S=c1[nH]nc(-c2ccc(Cl)cc2)n1/N=C/C=C/c1ccco1	-4.3% (inactive)
NC(=O)C1CCN(C2=C(NS(=O)(=O)c3ccc(Cl)cc3)C(=O)c3ccccc3C2=O)CC1	-20.8% (inactive)
CCCCNC(=O)Oc1c(Br)cc2sc(=O)oc2c1Br	7.5% (inactive)
COc1cc(/C=N/NC(=O)c2cc(-c3ccco3)nc3ccccc23)cc(OC)c1O	-5.6% (inactive)
CCCCn1c(NC(C)=O)c(C#N)c2nc3ccccc3nc21	33% (active)

Structure (SMILES)	inhibition
CCC(=O)N1CCc2cc(S(=O)(=O)NC(C(=O)NCc3ccc(C)cc3)C(C)C)ccc21 (stereo unspecified)	-2.25% (inactive)
Cc1cc(-c2csc(N)n2)c(C)n1Cc1ccco1	-4.05% (inactive)
C[C@@H]1CN=C2N(CCNC(=O)CCC3CCCCC3)[C@H](Cc3ccc(O)cc3)CN21	1.3% (inactive)
O=C(CSc1ccc(Br)c2cccc(Cl)c12)Nc1ccc(S(=O)(=O)Nc2nccs2)cc1	-50.4% (inactive)
O=S(=O)(Nc1cc2nc3ccccc3nc2n1Cc1ccccc1)c1ccc(Cl)cc1	24.5% (inactive)
O=C1/C(=N\S(=O)(=O)c2cccs2)C([n+]2cccc(Cc3ccccc3)c2)=C([O-])c2ccccc21	22% (inactive)
COc1cccc(NS(=O)(=O)c2ccc3c(c2)C2C=CCC2C(c2ccc(C(=O)O)cc2)N3)c1 (stereo unspecified)	8.05% (inactive)
COc1ccc(S(=O)(=O)C(C#N)c2nc3ccccc3nc2N2CCCCC2)cc1 (stereo unspecified)	-7.95% (inactive)
Cc1ccc(Cn2nnnc2CN2CCC(NC(=O)C(C)(C)C)CC2)cc1	5.15% (inactive)
Cc1n[nH]c(=S)n(NC(=O)/C=C/C(=O)Nn2c(=S)[nH]nc(C)c2=O)c1=O	51.5% (active)
CSc1ccc(-c2cc(=O)c3ccccc3o2)cc1	60.2% (active)
Cc1[nH][nH]c(=O)c1C(c1ccc(-c2ccccc2C(=O)O)o1)c1c(C)[nH][nH]c1=O	9.65% (inactive)
COc1cc(/C=C2\C(=O)N(CCC#N)N=C2C)c(Br)cc1OC(C)C	-5.4% (inactive)
Nc1ccc2nn(-c3ccccc3)nc2c1	66% (active)
O=C(O)/C=C/C(=O)Nc1ccc(O)cc1	-0.1% (inactive)
Cc1ccc(Cn2cccc(NS(C)(=O)=O)c2=O)cc1	-3.15% (inactive)
Nc1ccccc1NC1=CC(=O)CC(c2ccco2)C1 (stereo unspecified)	16.8% (inactive)
CCN(CC)C(=O)c1sc2nc(-c3ccncc3)[nH]c(=O)c2c1C	47.2% (active)
O=C(Nc1ccc2nc(-c3ccco3)c(-c3ccco3)nc2c1)N1CCN(c2ccccn2)CC1	12.2% (inactive)
COc1ccccc1-n1cnc2c(c1=O)c1nc3ccccc3nc1n2-c1ccc(C)c(C)c1	2% (inactive)
COC(=O)c1c(C)oc(C)c1S(=O)(=O)NC(C)(C)C	3.5% (inactive)

Structure (SMILES)	inhibition
CN(C)c1ccc(NC(=O)c2sc(SCC(=O)Nc3ccc(Br)cc3)nc2N)cc1	8.25% (inactive)
CC(=O)c1sc2nc(-c3ccco3)ccc2c1N	48.3% (active)
COCCn1c(N)c(C(=O)NCC2CCCO2)c2nc3ccccc3nc21 (stereo unspecified)	42.4% (active)
S=c1[nH]nc(-c2cc(-c3ccccc3)n[nH]2)n1/N=C/c1cccc(Cl)c1	-8.55% (inactive)
Oc1ccc(N=Cc2c(O)ccc3ccccc23)cc1	10.2% (inactive)
COc1cccc(OC)c1C(=O)N1CCNCC1	-12.3% (inactive)
N#CC(c1nc2ccccc2nc1N1CCCC1)S(=O)(=O)c1cccs1 (stereo unspecified)	-0.1% (inactive)
O=[N+]([O-])c1cc2c(cc1/C=N/n1c(-c3ccccn3)n[nH]c1=S)OCO2	0.15% (inactive)
Cc1cc(=O)n2[nH]c(N)c(N=Nc3ccccc3)c2n1	-13.8% (inactive)
O=C(c1cccn2c(=O)c3cc4ccccc4cc3nc12)N1CCN(c2ccccc2)CC1	7.35% (inactive)
CC(C)CNC1=CC(=O)CC(c2ccco2)C1 (stereo unspecified)	-0.9% (inactive)
Cc1c(CC(=O)O)c(=O)oc2c(C)c(OCc3ccccc3Br)ccc12	-1.95% (inactive)
Nc1c(C(=O)NCc2ccco2)c2nc3ccccc3nc2n1CCc1ccccc1	11% (inactive)
O=C(Cc1cc(=O)oc2cc(O)ccc12)NCC1CCC(C(=O)O)CC1 (stereo unspecified)	44.1% (active)
CC1=NN(c2ccccc2)C(=O)C1	7.95% (inactive)
CN1CCc2cc3c(c4c2[C@H]1[C@H](O)c1ccccc1-4)OCO3	1.95% (inactive)
Cc1cccc(S(=O)(=O)C(C#N)c2nc3ccccc3nc2N2CC(C)OC(C)C2)c1 (stereo unspecified)	9.45% (inactive)
N#Cc1c(N(CCO)CCO)nc(N)c2c(N)nc3c(c12)CC(=O)N3Cc1cccs1	25.1% (inactive)
O=C1C2C3C=CC(C4CC34)C2C(=O)N1CCc1ccccc1 (stereo unspecified)	8.65% (inactive)
